Compound activity from PubChem BioAssay.
An excerpt weighted towards active compounds, which were near 18% of everything screened.
DT40 TDP1 CPT = growth inhibition of DT40 Tdp1-/-;hTDP1 cells with camptothecin (screen for TDP1 inhibitors); Potency, µM (top dose mostly 46.2 µM), most hits filed as inhibitors; AID 686979; chicken DT40 Tdp1-/-;hTDP1 cells + 20 nM CPT, ATP luminescence, 48 h; 420,000 tested, 12% active; further: nearly all actives have a fitted effect of over 55% in size
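Chicken DT40 Tdp1-/- cells stably complemented with human TDP1 were seeded at 400 cells/well in medium containing 20 nM camptothecin, exposed to pin-transferred compounds, and grown at 37 °C for at least 48 hr. Viability was read as ATP luminescence.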
DT40 TDP1 no CPT = qHTS for Inhibitors of human tyrosyl-DNA phosphodiesterase 1 (TDP1): qHTS in cells in absence of CPT. DT40 Tdp1-/- hTDP1 cells, no CPT, ATP luminescence, 48 h. Potency, µM (highest dose often 46.2 µM), most hits filed as inhibitors. 420,000 tested, 15% active; further: nearly all actives have a fitted effect of over 55% in size
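Growth of hTDP1-complemented DT40 Tdp1-knockout cells is measured by ATP luminescence after at least 48 hr compound exposure at 37 °C, with DMSO substituting for the 20 nM CPT used in the parallel screen.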
CtBP-E1A blk = blocks the CtBP interaction with E1A; 340,000 tested, 0.49% active; activity change, % (concentration not given with the values); AID 651724; AlphaScreen GST-E1A/His-CtBP binding, 1536-well; hits give low values; in the data active means activity change below about -65%; inconclusive means mostly about -30% to -63%
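Steps: dispense buffer (Tris pH 8.0, NaCl 300 mM, TCEP 1 mM, BSA, Tween 20); add 5X protein mix (GST-E1A, His-CtBP, 125 nM each); pin 23 nL compound; 2 h at 37 °C, dark; add 5X beads (50 ug/mL); 1 h; read.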
TDP1 block = inhibitors of human tyrosyl-DNA phosphodiesterase TDP1. recombinant TDP1, AlphaScreen DNA substrate cleavage. Potency, µM (titrated, usually from 130 µM), actives largely listed as inhibitors. 350,000 tested, 0.28% active. AID 485290; further: nearly all actives have a fitted effect of over 40% in size
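Recombinant E. coli-expressed Tdp1 (1 nM) preincubated with compound 15 min at RT, then 5'-biotin/3'-phosphotyrosine-FITC DNA substrate (15 nM) added for 5 min. AlphaScreen beads (10 ug/ml) added, 10 min RT; tyrosine-FITC cleavage read as signal loss.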
Six1-Eya2 blk = blocks human Six1 binding to Eya2; Q15475+O00167; AlphaScreen GST-Six1/His-Eya2 binding, biochemical; hits give low values; activity change, % (no concentration beside the values); 360,000 tested, 0.56% active; AID 651725; in the data active means activity change below about -65%; inconclusive means mostly about -30% to -63%
Target sequence (O00167 whole entry, looked up): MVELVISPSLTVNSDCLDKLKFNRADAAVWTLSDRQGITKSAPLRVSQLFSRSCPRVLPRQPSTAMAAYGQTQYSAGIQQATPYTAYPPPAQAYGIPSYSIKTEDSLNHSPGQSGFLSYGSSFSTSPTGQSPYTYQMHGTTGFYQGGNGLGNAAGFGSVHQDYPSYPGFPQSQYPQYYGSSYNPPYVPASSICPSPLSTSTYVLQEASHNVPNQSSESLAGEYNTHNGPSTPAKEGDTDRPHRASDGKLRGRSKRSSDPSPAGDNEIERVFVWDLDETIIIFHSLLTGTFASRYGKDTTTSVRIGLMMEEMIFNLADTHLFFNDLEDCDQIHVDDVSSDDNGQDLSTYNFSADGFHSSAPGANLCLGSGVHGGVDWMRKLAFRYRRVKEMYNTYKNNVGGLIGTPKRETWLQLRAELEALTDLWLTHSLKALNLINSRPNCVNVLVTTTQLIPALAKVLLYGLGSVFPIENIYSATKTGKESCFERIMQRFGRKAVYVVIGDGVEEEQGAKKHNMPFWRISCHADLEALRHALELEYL
Target sequence (Q15475 whole entry, looked up): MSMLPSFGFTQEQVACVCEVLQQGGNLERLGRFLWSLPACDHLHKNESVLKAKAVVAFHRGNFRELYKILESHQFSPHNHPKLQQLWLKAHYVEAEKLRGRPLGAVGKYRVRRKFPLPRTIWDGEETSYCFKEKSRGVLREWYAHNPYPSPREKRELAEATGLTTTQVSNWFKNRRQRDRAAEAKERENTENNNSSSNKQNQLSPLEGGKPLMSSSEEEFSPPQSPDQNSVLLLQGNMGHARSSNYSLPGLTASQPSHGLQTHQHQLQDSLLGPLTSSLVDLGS
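Homogeneous AlphaScreen proximity assay pairing GST-Six1 with His-tagged Eya2 (added as 5X mix: 250 nM and 500 nM) in 50 mM Tris pH 8.0, 300 mM NaCl, 1 mM TCEP. Glutathione donor and nickel acceptor beads; 1 h, 37 °C, dark.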
IL-1B inflam inh = inflammasome signaling inhibition, IL-1 beta readout. 360,000 tested, 4.7% active. activity change, % at 57.5 µM. THP-1 LPS/ATP IL-1B secretion, AlphaLISA, 16 h; hits give low values. AID 743279; in the data active means activity change below about -50%; inconclusive means mostly about -30% to -49%
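Secreted IL-1B measured by AlphaLISA bead assay after 16 h compound exposure of THP-1 cells; compounds (final up to 57.5 uM) added 1 h before LPS (250 ng/mL) and ATP (1.25 mM) stimulation; lower signal means less secretion.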
Numbers stand for hits; 0 = inactive; ? = inconclusive; - = not tested or not shown. Unless noted, the call rests on the fitted dose curve; in most records, active means well fitted curve in the direction sought with a large enough effect; inconclusive means small, poorly fitted or top-dose-only effect, or another doubt; inactive means no such curve, though single readings can be large; an effect the other way counts as inactive or inconclusive.

SMILES | DT40 TDP1 CPT | DT40 TDP1 no CPT | CtBP-E1A blk | TDP1 block | Six1-Eya2 blk | IL-1B inflam inh
COC(=O)c1cc(-c2cccc(OC)c2)c2c(=O)[nH]c(=O)n(C)c2n1 | 0 | 0 | 0 | - | 0 | 0
COc1cc(OC)cc(-c2cc3nc4c(c(N5CCN(c6ncccn6)CC5)n3n2)CCCC4)c1 | ? | 23µM | 0 | 0 | ? | 0
CC(C)NC(=O)C1CCN(C(=O)C(C(=O)c2ccccc2)n2cc(Cl)ccc2=O)CC1 (stereo not drawn) | 0 | 0 | 0 | 0 | 0 | 0
CC(=O)N1N=C(c2cccc([N+](=O)[O-])c2)OC1c1ccc(Cl)cc1Cl (stereo not drawn) | 0 | ? | ? | 0 | ? | -52
O=C(NCCc1ccccc1)c1ccc2c(c1)N(Cc1ccc(F)cc1)C(=O)CS2 | ? | 16µM | - | 0 | - | -
CCOc1ccc(-c2cc(CCCC(=O)NCc3ccc(C)cc3)no2)cc1 | 0 | 0 | 0 | 0 | 0 | 0
COc1ccc(-c2cc(C(=O)Nc3cccnc3)c3ccccc3n2)cc1OC | 23.1µM | 23.1µM | 0 | 0 | 0 | 0
COc1ccccc1CN1CCNC(=O)C1CC(=O)N(C)Cc1nc(C)cs1 (stereo not drawn) | 0 | 0 | 0 | 0 | 0 | 0
Cc1ccc(-c2cc(C(=O)N3CCN(C4CCS(=O)(=O)C4)CC3)c3ccccc3n2)cc1 (stereo not drawn) | 13µM | ? | 0 | 0 | 0 | ?
CN(CC(=O)Nc1cccc(F)c1)C(=O)/C=C/c1ccc2ccccc2n1 | ? | 0 | 0 | 0 | 0 | -51
CC1CCN(Cc2cc(=O)oc3cc(O)c(Cl)cc23)CC1 | 0 | ? | - | - | 0 | 0
C1CCC(n2nnnc2CN2CCCC2)CC1 | ? | 0 | 0 | 0 | 0 | 0
CCOC(=O)c1c(-c2ccc(OC)c(OC)c2)csc1NC(=O)c1ccccc1F | 0 | 0 | - | 0 | - | -
CCCCOc1cccc(C(=O)NC(=S)Nc2cccc(C(F)(F)F)c2)c1 | ? | 29.1µM | 0 | 0 | 0 | 0
Cc1ccc(NC(=O)c2c(C(F)(F)F)nn(C)c2SCc2cccc(C(F)(F)F)c2)cc1C | 7.3µM | 4.1µM | 0 | 0 | 0 | 0
Cc1ccc(NCC(=O)Nc2ccc(F)c(Cl)c2)cc1S(=O)(=O)N1CCOCC1 | ? | 21µM | 0 | - | 0 | 0
COc1ccc(Cl)cc1NC(=O)C(C)Sc1n[nH]c(N)n1 (stereo not drawn) | 0 | ? | 0 | 0 | 0 | 0
O=C(CCc1nnc(-c2ccsc2)o1)N1CCc2c(Cl)cccc2C1 | 0 | ? | - | 0 | 0 | 0
O=C(CSc1nc2ccccc2nc1Cc1ccccc1)Nc1ccccc1C(F)(F)F | 0 | 0 | - | 0 | - | -
CCOc1ccccc1NC(=O)CSc1nccn1-c1ccc(Cl)cc1 | 0 | ? | - | 0 | - | -
COc1ccc(CNC(=O)CSc2nccn(-c3ccc(F)c(F)c3)c2=O)cc1 | 0 | 0 | 0 | 0 | 0 | 0
CC1(NC(=O)c2ccccc2)CCN(CCCc2ccccc2)C1=O (stereo not drawn) | 3.7µM | 4.6µM | 0 | 0 | 0 | 0
CC(C)C(NCc1c(Cl)cccc1Cl)C(=O)O (stereo not drawn) | 0 | 0 | 0 | 0 | 0 | 0
CCOC(=O)N1CCN(C(=O)/C=C/c2ccc3c(c2)OCO3)CC1 | 0 | 0 | 0 | 0 | 0 | 0
CC(=O)c1ccc(NC(=O)COc2ccccc2C(=O)Nc2ccccc2)cc1 | 11µM | 11µM | 0 | 0 | 0 | 0
COc1cccc(CNC(=O)CN2C(=O)N(c3ccc(C)cc3C)S(=O)(=O)c3ccccc32)c1OC | ? | 20.6µM | - | 0 | - | -
CCOC(=O)c1cc(C)n(CC2CCC(C(=O)Nc3ccc(C)c(F)c3)CC2)c1C (stereo not drawn) | ? | 0 | - | 0 | - | -
CN1CCc2nc(SCC(=O)Nc3ccc(OC(F)(F)F)cc3)c(C#N)c(-c3cccs3)c2C1 | 15µM | 23µM | 0 | 0 | 0 | 0
COC(=O)c1ccccc1NC(=O)C1CCN(c2ncnc3c2nc2n3CCCCC2)CC1 | 21µM | 16µM | 0 | 0 | 0 | 0
